Laboratory results: the supplement of paper PMC12645437, “Orthogonal IMiD-Degron Pairs Induce Selective Protein Degradation in Cells” (ACS Chemical Biology, 2025)
Over roughly 8,300 sequences, “log2 fold change of degron read counts, EGFP-low vs EGFP+ sorted cells (limma voom), compound-induced degradation” has its median near -1.1; the highest 2% begin near 3.2. This excerpt belongs to a sample that is enriched for the highest values.

Target: T1, CRBN, Q96SW2
T1 chain: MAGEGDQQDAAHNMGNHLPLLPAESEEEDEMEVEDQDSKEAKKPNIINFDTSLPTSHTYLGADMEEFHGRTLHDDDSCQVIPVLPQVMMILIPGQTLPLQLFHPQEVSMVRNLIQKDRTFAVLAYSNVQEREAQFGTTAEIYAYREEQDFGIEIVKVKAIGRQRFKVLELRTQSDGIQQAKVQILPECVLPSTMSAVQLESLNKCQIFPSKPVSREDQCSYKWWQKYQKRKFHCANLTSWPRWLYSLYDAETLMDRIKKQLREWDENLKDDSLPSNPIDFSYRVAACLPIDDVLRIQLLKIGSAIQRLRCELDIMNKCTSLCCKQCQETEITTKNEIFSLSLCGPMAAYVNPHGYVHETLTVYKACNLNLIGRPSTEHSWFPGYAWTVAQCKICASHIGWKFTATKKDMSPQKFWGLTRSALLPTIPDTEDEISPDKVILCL
Test: log2 fold change of degron read counts, EGFP-low vs EGFP+ sorted cells (limma voom), compound-induced degradation; higher = more compound-induced degradation of the degron-EGFP fusion; degrons are variants of IKZF1/3 zinc finger 2; compound dose not given here
Conditions: Jurkat, 18 h

[1] = compound: compound 19 (5-tert-butyl-thalidomide)
[2] = compound: compound 22 (5-morpholino-thalidomide)
[3] = compound: compound 33 (diphenyl IMiD analogue)
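Note: pooled lentiviral library of zinc finger degron-EGFP fusions in mCherry-positive Jurkat cells, FACS-sorted after compound exposure, with degron abundance counted by next-generation sequencing.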

B1: 46F_47N_49N_50Q_52G_53R_54F_55F_67L_, Q9UKT9 (peptide)
chain: FNCNQCGRFFTQKGNLLRHIKL
log2 fold change of degron read counts [1]: -1.77
log2 fold change of degron read counts [2]: -2.76
log2 fold change of degron read counts [3]: -1.9
log2 fold change of degron read counts (compound: thalidomide): -1.6

B2: 46F_47R_49P_50I_52G_53H_54I_55F_67L_, Q9UKT9 (peptide)
chain: FRCPICGHIFTQKGNLLRHIKL
log2 fold change of degron read counts [1]: -2.22
log2 fold change of degron read counts [2]: -2.81
log2 fold change of degron read counts [3]: -1.62
log2 fold change of degron read counts (compound: thalidomide): -1.42

B3: 46F_47L_49E_50I_52G_53H_54Q_55F_67L_, Q9UKT9 (peptide)
chain: FLCEICGHQFTQKGNLLRHIKL
log2 fold change of degron read counts [1]: -3.24
log2 fold change of degron read counts [2]: -3.62
log2 fold change of degron read counts [3]: -3.53
log2 fold change of degron read counts (compound: thalidomide): -2.18

B4: 46L_47K_49P_50I_52G_53F_54D_55C_67L_, Q9UKT9 (peptide)
chain: LKCPICGFDCTQKGNLLRHIKL
log2 fold change of degron read counts [1]: -1.99
log2 fold change of degron read counts [2]: -1.82
log2 fold change of degron read counts [3]: -1.08
log2 fold change of degron read counts (compound: thalidomide): -0.789

B5: 46F_47G_49E_50I_52G_53H_54G_55F_67L_, Q9UKT9 (peptide)
chain: FGCEICGHGFTQKGNLLRHIKL
log2 fold change of degron read counts [1]: -2.33
log2 fold change of degron read counts [2]: -2.62
log2 fold change of degron read counts [3]: -2.89
log2 fold change of degron read counts (compound: thalidomide): -2.42

B6: 46F_47L_49P_50I_52G_53R_54F_55F_67L_, Q9UKT9 (peptide)
chain: FLCPICGRFFTQKGNLLRHIKL
log2 fold change of degron read counts [1]: -1.24
log2 fold change of degron read counts [2]: -1.32
log2 fold change of degron read counts [3]: 0.143
log2 fold change of degron read counts (compound: thalidomide): 0.16

B7: 46F_47S_49P_50I_52G_53A_54S_55F_67L_, Q9UKT9 (peptide)
chain: FSCPICGASFTQKGNLLRHIKL
log2 fold change of degron read counts [1]: 3.35
log2 fold change of degron read counts [2]: 2.78
log2 fold change of degron read counts [3]: 2.17
log2 fold change of degron read counts (compound: thalidomide): 2.01

B8: 46F_47R_49P_50I_52G_53A_54S_55F_67L_, Q9UKT9 (peptide)
chain: FRCPICGASFTQKGNLLRHIKL
log2 fold change of degron read counts [1]: 1.96
log2 fold change of degron read counts [2]: 1.71
log2 fold change of degron read counts [3]: 1.79
log2 fold change of degron read counts (compound: thalidomide): 1.78

B9: 46F_47M_49P_50I_52G_53A_54S_55F_67L_, Q9UKT9 (peptide)
chain: FMCPICGASFTQKGNLLRHIKL
log2 fold change of degron read counts [1]: 1.54
log2 fold change of degron read counts [2]: 2.45
log2 fold change of degron read counts [3]: 2.91
log2 fold change of degron read counts (compound: thalidomide): 2.41

B10: 46F_47E_49P_50I_52G_53A_54S_55F_67L_, Q9UKT9 (peptide)
chain: FECPICGASFTQKGNLLRHIKL
log2 fold change of degron read counts [1]: 2.15
log2 fold change of degron read counts [2]: -0.116
log2 fold change of degron read counts [3]: 2.38
log2 fold change of degron read counts (compound: thalidomide): 3.32

B11: 46F_47I_49P_50I_52G_53A_54S_55F_67L_, Q9UKT9 (peptide)
chain: FICPICGASFTQKGNLLRHIKL
log2 fold change of degron read counts [1]: -0.0282
log2 fold change of degron read counts [2]: 2.87
log2 fold change of degron read counts [3]: 1.99
log2 fold change of degron read counts (compound: thalidomide): 2.6

B12: 46F_47A_49P_50I_52G_53A_54S_55F_67L_, Q9UKT9 (peptide)
chain: FACPICGASFTQKGNLLRHIKL
log2 fold change of degron read counts [1]: 3.73
log2 fold change of degron read counts [2]: 2.44
log2 fold change of degron read counts [3]: 1.48
log2 fold change of degron read counts (compound: thalidomide): 1.61

B13: 46F_47E_49N_50I_52G_53A_54S_55F_67L_, Q9UKT9 (peptide)
chain: FECNICGASFTQKGNLLRHIKL
log2 fold change of degron read counts [1]: -0.173
log2 fold change of degron read counts [2]: -1.42
log2 fold change of degron read counts [3]: 0.849
log2 fold change of degron read counts (compound: thalidomide): 1.86

B14: 46F_47C_49P_50I_52G_53A_54S_55F_67L_, Q9UKT9 (peptide)
chain: FCCPICGASFTQKGNLLRHIKL
log2 fold change of degron read counts [1]: 3.32
log2 fold change of degron read counts [2]: 2.71
log2 fold change of degron read counts [3]: 2.44
log2 fold change of degron read counts (compound: thalidomide): 2.37

B15: 46F_47C_49N_50I_52G_53A_54S_55F_67L_, Q9UKT9 (peptide)
chain: FCCNICGASFTQKGNLLRHIKL
log2 fold change of degron read counts [1]: 1.56
log2 fold change of degron read counts [2]: 1.91
log2 fold change of degron read counts [3]: 1.76
log2 fold change of degron read counts (compound: thalidomide): 1.41

B16: 46F_47V_49P_50I_52G_53A_54S_55F_67L_, Q9UKT9 (peptide)
chain: FVCPICGASFTQKGNLLRHIKL
log2 fold change of degron read counts [1]: 0.995
log2 fold change of degron read counts [2]: 2.78
log2 fold change of degron read counts [3]: 2.19
log2 fold change of degron read counts (compound: thalidomide): 3.08

B17: 46F_47Q_49P_50I_52G_53R_54G_55F_67L_, Q9UKT9 (peptide)
chain: FQCPICGRGFTQKGNLLRHIKL
log2 fold change of degron read counts [1]: -0.816
log2 fold change of degron read counts [2]: -0.908
log2 fold change of degron read counts [3]: -0.112
log2 fold change of degron read counts (compound: thalidomide): 1.8

B18: 46F_47Q_49E_50I_52G_53A_54V_55F_67L_, Q9UKT9 (peptide)
chain: FQCEICGAVFTQKGNLLRHIKL
log2 fold change of degron read counts [1]: 0.132
log2 fold change of degron read counts [2]: 2.71
log2 fold change of degron read counts [3]: 2.34
log2 fold change of degron read counts (compound: thalidomide): 3.22
